Source: PubChem BioAssay (National Center for Advancing Translational Sciences (NCATS))
KDM5B inhibitor: Primary screen for KDM5B Histone Demethylases FDH-coupled qHTS; actives 2.6% (n = 220,000); Lysine-specific demethylase 5B (Homo sapiens), Q9UGL1; Potency, µM (top dose mostly 57.7 µM), usual class: inhibitors; KDM5B demethylase, FDH-coupled NADH fluorescence (FDH is formaldehyde dehydrogenase); active = well fitted inhibition curve with a large enough effect; note: 0% is about no effect; nearly all actives have a fitted effect of over 70% in size
Target sequence (Q9UGL1 whole entry, looked up): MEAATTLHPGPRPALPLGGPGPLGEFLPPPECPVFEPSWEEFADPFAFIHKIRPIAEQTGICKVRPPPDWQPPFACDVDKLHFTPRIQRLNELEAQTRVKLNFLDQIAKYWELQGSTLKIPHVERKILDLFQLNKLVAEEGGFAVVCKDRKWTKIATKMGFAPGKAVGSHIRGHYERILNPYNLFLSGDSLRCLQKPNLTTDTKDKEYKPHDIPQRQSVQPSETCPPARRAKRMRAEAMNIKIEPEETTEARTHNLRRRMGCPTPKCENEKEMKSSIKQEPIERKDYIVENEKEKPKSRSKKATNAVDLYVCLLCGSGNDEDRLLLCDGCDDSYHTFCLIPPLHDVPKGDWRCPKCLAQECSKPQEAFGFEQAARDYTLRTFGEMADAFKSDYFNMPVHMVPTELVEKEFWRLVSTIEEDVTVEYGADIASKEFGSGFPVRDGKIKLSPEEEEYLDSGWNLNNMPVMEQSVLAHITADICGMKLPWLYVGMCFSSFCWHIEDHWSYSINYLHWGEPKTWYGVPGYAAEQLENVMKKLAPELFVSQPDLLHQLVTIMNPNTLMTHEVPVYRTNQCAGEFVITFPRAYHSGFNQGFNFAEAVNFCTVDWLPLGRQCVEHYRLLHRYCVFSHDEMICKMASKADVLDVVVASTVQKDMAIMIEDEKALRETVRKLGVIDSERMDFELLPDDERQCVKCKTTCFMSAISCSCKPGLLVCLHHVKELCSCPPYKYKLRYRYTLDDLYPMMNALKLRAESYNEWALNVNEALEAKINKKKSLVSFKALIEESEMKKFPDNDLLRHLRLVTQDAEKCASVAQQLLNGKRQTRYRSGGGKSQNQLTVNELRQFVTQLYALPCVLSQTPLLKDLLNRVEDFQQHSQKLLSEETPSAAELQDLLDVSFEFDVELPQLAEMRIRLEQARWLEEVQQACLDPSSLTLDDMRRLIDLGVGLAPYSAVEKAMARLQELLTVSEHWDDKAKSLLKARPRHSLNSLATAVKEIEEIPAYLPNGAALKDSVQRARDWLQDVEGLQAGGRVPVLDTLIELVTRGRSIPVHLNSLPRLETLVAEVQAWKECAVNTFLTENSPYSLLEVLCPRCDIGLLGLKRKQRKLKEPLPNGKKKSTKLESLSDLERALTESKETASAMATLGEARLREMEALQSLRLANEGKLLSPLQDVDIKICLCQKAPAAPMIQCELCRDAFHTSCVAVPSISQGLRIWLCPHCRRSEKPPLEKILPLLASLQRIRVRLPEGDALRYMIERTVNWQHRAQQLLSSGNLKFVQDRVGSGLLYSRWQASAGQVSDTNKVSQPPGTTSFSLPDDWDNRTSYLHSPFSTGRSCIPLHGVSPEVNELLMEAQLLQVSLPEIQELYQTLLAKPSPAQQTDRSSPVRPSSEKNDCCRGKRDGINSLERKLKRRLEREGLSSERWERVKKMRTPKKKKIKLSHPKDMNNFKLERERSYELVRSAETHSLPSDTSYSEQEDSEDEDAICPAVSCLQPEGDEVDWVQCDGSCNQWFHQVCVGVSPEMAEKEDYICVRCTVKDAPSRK
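Measured: NADH fluorescence change, 30 min, RT. System: KDM5BΔAP 200 nM final, H3K4me3 peptide, α-KG, Fe(II), ascorbate, NAD⁺ plus FDH, pH 7.5 HEPES. Compounds: titrated, 10 min pre-incubation with enzyme.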
Active calls of the source: *; i = inactive. The entries come from a sample that favours hits as a whole. Potency is the fitted concentration of half-maximal effect.

SMILES | KDM5B inhibitor
COCCCNC(=O)CCc1ncc(-c2c(F)cccc2F)o1 | i
O=C(c1cc(-c2ccccc2)n[nH]1)N1CCc2c(nc(-c3ccc(F)cc3)[nH]c2=O)C1 | i
COCCN1C(=O)CO[C@H]2CN(C3CCOCC3)C[C@H]21 | i
CC1CCC(NC(=O)c2cc(C3CC3)nc3ccccc23)CC1 (stereo not given) | i
COC[C@@H]1[C@H](NC(=O)c2ccc(-n3cccn3)cc2)[C@@H]2CCO[C@H]12 | i
O=C(NC(Cc1ccccc1)C(=O)N1CCN(c2ncccn2)CC1)c1cccs1 (stereo not given) | i
COC(=O)c1ccc(/C=C(/C#N)C(=O)Nc2cccc(OC)c2)cc1 | i
CCc1ccc(NC(=O)N2CCc3c(c4ccccc4n3C)C2)cc1 | 28.2µM*
O=C(NCC1Cn2cccc2CN1Cc1ccccc1)NC1CCCCC1 (stereo not given) | 28.2µM*
O=C(NCc1ccccc1)c1noc(-c2ccc3c(c2)OCO3)n1 | i
CN(C)C[C@@H]1CN(Cc2ccccc2)C[C@H]1NC(=O)c1c(F)cccc1F | i
COc1ccc(-c2noc([C@@H]3CCCN3C(=O)c3ccc(C)nc3)n2)cc1 | i
COc1ccccc1-c1ccc2ncc(Nc3ccc(CN4CCN(C)CC4)cc3)n2n1 | i
COc1ccccc1-c1noc(CCCC(=O)NCc2ccco2)n1 | i
Cc1ccc(-c2cc(C(=O)N3CCC4(CC(=O)NC4=O)C3)n[nH]2)o1 (stereo not given) | i
COc1cc(-c2ccnc3nc(Cc4cc(F)cc(F)c4)nn23)cc(OC)c1OC | 15.8µM*
CC(C)c1ccc(C(C)NC(=O)C2CC2)cc1 (stereo not given) | i
Cc1ccc(CNCCN2CCCC2)cc1C | i
COCCNC(=O)c1ccc2c(c1)N(C)C(CC(=O)Nc1ccc(N)nc1)CO2 (stereo not given) | 22.4µM*
Cc1cc(C)n2c(Nc3ccc(C(C)C)cc3)c(-c3ccsc3)nc2n1 | i
Cc1ccc2[nH]c(C)c(CC(=O)NCC(F)(F)F)c2c1 | i
Cc1cccc(OCC(O)CN2CCCN(c3ccc(C(F)(F)F)cn3)CC2)c1 (stereo not given) | i
CCCNc1nc2ccccc2nc1C(=O)Nc1cc(C)ccc1OC | i
O=C(COc1ncnc2ccc(Br)cc12)Nc1ccccc1 | i
O=C(NCc1cccs1)c1ccc2nccn2c1 | 35.5µM*
SMILES | KDM5B inhibitor
CC(C)(C)c1ccc(NC(=O)O[C@@H]2CO[C@H]3[C@@H]2OC[C@@H]3Nc2nccc(-c3ccc(-c4ccccc4)cc3)n2)cc1 | i
CN(C)C[C@@H]1CN(C)C[C@H]1NC(=O)Cc1ccc(Cl)cc1 | i
CC(C)NC(=O)c1cn(C)nc1-c1ccc2c(c1)OCCCO2 | i
Cc1ccc(NC(=O)c2cc3c(N4CCSCC4)nc(C)cn3n2)c(C)c1 | 31.6µM*
Cc1ccc(-c2noc([C@@H]3CCCN3C(=O)c3cnccn3)n2)cc1 | i
COc1cc2c(cc1CN1CCCC(CO)(CC=C(C)C)C1)OCCO2 (stereo not given) | i
Cc1ccccc1CC(=O)N1CC(C(=O)NC2CCCCC2)C2(CCOCC2)C1 (stereo not given) | i
Cc1ccc(S(=O)(=O)N(C)Cc2c(C)nn(-c3ccccc3)c2C)cc1 | i
C[C@H](O)c1onc(-c2ccccc2)c1C(=O)N1CCOCC1 | i
CC(=O)Nc1cccc(NC(=O)Cc2nn(C)c(=O)c3ccccc23)c1 | i
COc1ccc(NC(=O)CCc2nc3cc(Cl)ccc3n(CC(C)C)c2=O)cc1 | i
CC(=O)N[C@@H]1CN(C(=O)c2cnc3ccccc3c2)C[C@H]1c1ccc(C)cc1 | i
N#Cc1ccc(NCCNC(=O)C2CCCCC2)nc1 | i
O=C(NCc1cccs1)c1ccc2c(c1)N(Cc1ccccc1)C(=O)CS2=O (stereo not given) | i
Cc1ccc(OCCC2CCN(C(=O)Cc3c[nH]c4ccccc34)C2)cc1 (stereo not given) | i
CCC(O)CNc1ccc(-c2nc(COC)no2)cn1 (stereo not given) | 31.6µM*
N#Cc1ccc(/C=C2\CCOc3cc(Br)ccc3C2=O)cc1 | i
Cn1nc2n(c1=O)CCC(NC(=O)CCC1CCCCC1)CC2 (stereo not given) | i
COC(=O)CNC(=O)c1cc(-c2cccnc2)c2nncn2n1 | 100µM*
O=C(NCc1ccc2c(c1)OCO2)c1nc(-c2ccsc2)c2ccccn12 | 14.1µM*
CC(C)C(=O)Nc1ccc(Br)cc1F | i
Cc1ccc2c(COC(=O)Cc3n[nH]c(=O)c4ccccc34)cc(=O)oc2c1 | i
CN(C)C[C@@H]1CN(c2ncccn2)C[C@H]1NC(=O)c1cnn(C)c1 | 28.2µM*
Cn1cc(C=O)c(-c2ccc3c(c2)OCCCO3)n1 | i
CN1C(=O)c2cccn2CC1CNC(=O)c1cn[nH]c1-c1ccc(F)cc1 (stereo not given) | i
SMILES | KDM5B inhibitor
O=C1NCCCCCCN(C(=O)Nc2ccc3c(c2)OCCO3)[C@H]2CCCC[C@@H]12 | i
O=C(NCCc1ccc(Cl)cc1)c1nc(-c2ccc(Cl)nc2)c2ccccn12 | 50.1µM*
CC(=O)N1CCC(N2CCOC[C@H]2c2ncc(-c3ccc(C(F)(F)F)cc3)[nH]2)CC1 | i
O=C(Nc1ccc(N2CCOCC2)cc1)c1cccc(Nc2ccnc(-c3cccc(F)c3)n2)c1 | i
Cc1ccc(NC(=O)Cn2c(=O)n(C)c(=O)c3sc(N4CCCC4)nc32)c(Cl)c1 | i
Cc1cccc(C(=O)NC2CCN(c3cc(-c4ccccc4)[nH]n3)CC2)c1 | i
Cc1csc(CNC(=O)c2ccc(C(N)=O)cc2)n1 | i
CCNc1ncnc2sc3c(c12)CCN(Cc1ccncc1)C3 | 25.1µM*
CCNC(=O)c1cccnc1OC1CCN(C(=O)c2ccnn2C)C1 (stereo not given) | i
Cc1cccc(C)c1N1CCN(C(=O)c2ccc3c(c2)OCO3)CC1 | i
COc1ccc(CN2C[C@H](O)C[C@H]2c2nc(-c3ccncc3)no2)cc1 | i
COc1cccc2sc(NC(=O)c3ccc4c(c3)OCCO4)nc12 | i
COc1ccc(-c2noc([C@@H](C)NC(=O)COc3ccccc3)c2C(=O)O)cc1 | i
CN(C)C[C@@H]1CN(S(C)(=O)=O)C[C@H]1NC(=O)c1ccccc1 | i
O[C@@H]1C[C@@H](c2nc(-c3ccccn3)no2)N(Cc2ccccc2)C1 | i
O=C1Nc2cc(Cl)ccc2C(=O)N2CC[C@H](NS(=O)(=O)c3cccs3)[C@@H]12 | i
O=C1Cc2c(-c3ccsc3)n[nH]c2CN1CC1CCOCC1 | i
CN1CC(=O)N(c2ccccc2F)Cc2c1ncnc2N1CCOCC1 | i
O=C(Cn1ncc2ccccc2c1=O)NC1CCCc2c1[nH]c1c(Cl)cccc21 (stereo not given) | i
CC1(C)CC(=O)C2=C(C1)Nc1c(c(=O)[nH]c(=O)n1Cc1ccccc1)C2c1ccc2c(c1)OCO2 (stereo not given) | i
COc1ccc(NC(=O)c2ccc3c(c2)NC(C)(COCC2CC2)CO3)cc1OC (stereo not given) | i
Cc1ccccc1CN1CCC2(Cc3ccccc3CNC2=O)C1 (stereo not given) | i
O=C(CSc1nc2ccccc2c(=O)n1-c1ncn[nH]1)Nc1cccc(F)c1 | i
Cc1noc([C@@H]2CN(C(=O)c3cccc4[nH]ccc34)C[C@H]2CO)n1 | 28.2µM*
C[C@H](O)c1onc(-c2ccc(F)cc2)c1C(=O)NC1CC1 | i
Cc1noc(C)c1-c1cc2cc(CN(C)C)oc2c(Nc2cccnc2)n1 | 28.2µM*
